Data on 49 compounds can be found in PubChem BioAssay AID901 (National Center for Advancing Translational Sciences (NCATS), 2007).

Out of some 120,000 compounds screened, fewer than 10 were called active. Inconclusive results (about 4%) are left out. The call rests on the fitted dose curve; in most records, active means well fitted curve in the direction sought with a large enough effect in the signal ratio (not every such curve was filed as active); inconclusive means small, poorly fitted or top-dose-only effect, or a change in a side signal; inactive means no such curve, though single readings can be large or run the other way; the % refers to the signal ratio. Only a sample is shown.

The target of the experiment is Inositol monophosphatase 1 (Rattus norvegicus) (UniProt P97697). Description: qHTS Assay for Identifying the Cell-Membrane Permeable IMPase Inhibitors.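 Further: higher means more IMPase inhibition seen as more IP1 and lower FRET ratio.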 Particulars: CHO-M1 cells, HTRF TR-FRET ratio; series mostly up to 46.1 µM. An excerpt: NCGC IMPase Assay Overview
Chain of Inositol monophosphatase 1 (Rattus norvegicus) (P97697 whole entry, looked up): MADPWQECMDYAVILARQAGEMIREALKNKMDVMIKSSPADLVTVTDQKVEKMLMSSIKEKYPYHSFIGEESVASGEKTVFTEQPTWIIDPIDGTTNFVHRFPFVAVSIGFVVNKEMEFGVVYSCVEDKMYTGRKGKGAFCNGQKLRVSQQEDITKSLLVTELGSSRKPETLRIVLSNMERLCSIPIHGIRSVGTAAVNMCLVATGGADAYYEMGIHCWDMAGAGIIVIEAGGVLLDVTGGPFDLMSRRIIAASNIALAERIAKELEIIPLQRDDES
Lithium has been widely used for the treatment of bipolar disorder. But lithium has a narrow therapeutic index and it can cause side effects such as thirst, weight gain, tremor, polyuria and memory problems. Although the mechanism for lithium action in treatment of bipolar disorder is still not fully understood, inhibition of inositol monophosphatase (IMPase) and the subsequent depletion of the inositol pool in living cells have been implicated as the primary therapeutic benefit of lithium therapy. Therefore, a selective IMPase inhibitor with reduced side effects might be a good drug candidate to replace lithium for the treatment of bipolar disorder. Several IMPase inhibitors have been discovered previously. However, they are not suitable for therapeutic use because of their poor cell membrane penetrability or oral bioavailability; the development of new cell-permeable IMPase inhibitors is needed.
IMPase catalyzes the hydrolysis of inositol-1-phosphate (IP1) to release free inositol. Binding of an agonist to a Gq coupled GPCR results in the activation of PLC, which hydrolyzes the PIP2 to form inositol-1,4,5-trisphosphate (IP3) and diacyl glycerol (DAG). While DAG activates protein kinase C (PKC), IP3 triggers the elevation of intracellular free Ca2+. The IP3 is very rapidly inactivated by hydrolysis to IP2, IP1 and then inositol by a series of enzymes including IMPase. Free inositols are used for synthesis of PI and thus start another inositol cycle.
To identify new cell-permeable IMPase inhibitors, we developed a cell-based IMPase assay in which the cytosolic IP1 is measured by a time-resolved fluorescence resonance energy transfer (TR-FRET) assay. In this assay, an IP1 specific antibody is used to detect the labeled IP1 tracer. When the cell lysate contains the elevated IP1 due to the inhibition of IMPase, the TR-FRET between the labeled antibody and IP1 tracer is disrupted resulting in a reduction in the total signal. Since the TR-FRET is used, this cell-based assay is a homogenous assay without cell wash and medium change that is suitable for assay miniaturization and HTS.
NCGC IMPase Assay Protocol Summary
A Chinese hamster ovary (CHO) cell line stably expressing the M1 receptor (CHO-M1) was obtained from ATCC and maintained in F-12 Kaighn's media (Invitrogen, Carlsbad, CA, 21127) supplemented with 10 % FBS, 100 units/ml penicillin, 100 ug/ml streptomycin and 250 ug/ml geneticin at 37C, 5% CO2 in a humidified atmosphere. Before the assay, aliquots of cells were frozen and stored at -135C. The assay was performed in 1536-well format. Data are reported for both the ratio of the two emission wavelengths, and also for the component 'donor' channel, Em2=620. […] AC50 values were determined from concentration-response data modeled with the standard Hill equation.
IMPase 1536-well assay protocol:
(1) Plate 4 ul/well (2000 cells) of cell suspension from frozen CHO-M1 Cells in white, tissue culture treated 1536-well plates that are cultured at 37C, 5 % CO2 for 16 to 30 hours.
(2) Add 23 nl/well of compound in DMSO solution. The final titration for each compound was between 0.6 nM and 46 uM.
(3) Add 1 ul of carbachol (50 uM in stimulation buffer containing10mM HEPES, 1mM CaCl2, 0.5 mM MgCl2, 4.2 mM KCl, 146 mM NaCl, 5.5 mM glucose, 50mM LiCl, pH 7.4.
(4) Incubation at 37C, 5 % CO2 for 30 min.
(5) Add 1 ul/well of d2-conjugated IP1 (d2-IP1) and 1 ul/well of Eu+ cryptate conjugated anti-IP1 antibody (Eu+-Ab) prepared in the cell lysis buffer, both from the IP-One kit (Cisbio, MA).
(6) Incubate at room temperature for 10 minutes.
(7) Detect the assay plate (Ex = 320, Em1 =665 and Em2 620) in a ViewLux plate reader.
inositol monophosphatase, IMPase, IMPase inhibitor, lithium, bipolar disorder, IP-One, HTRF, qHTS, NIH roadmap, NCGC
Note: In the gene ID and protein GI references for this assay, rat IMPase is referenced instead of hampster as hamster accession numbers were not available.
For orientation: qHTS replaces the single test concentration by a dilution series.
For `CCCCNC(=O)CSc1nc2ccc(NC(=O)CSc3nnc(N)s3)cc2s1`, the result was inactive.

For `CCOC(=O)c1cc(NC(=O)c2ccc(F)cc2)c(=O)n2c1oc1ccccc12`, the outcome was inactive.

`Cn1c(=O)[nH]c(=O)c2c1nc(NCCc1ccccc1)n2Cc1ccc(F)cc1`: the result was inactive.

For `COc1ccc(NC(=O)c2ccco2)cc1NC(=O)COc1ccc(C)c(C)c1`, the outcome was inactive.

On to `CCN(c1ccc(NC(=O)COC(=O)CCc2nc3ccccc3n2-c2ccccc2)cc1)C(C)C`, for which the outcome was inactive.

On to `COC(=O)c1c(NC(=O)CN2C(=O)NC(CCc3ccccc3)C2=O)sc2c1CCCCC2` (centres undefined), for which the outcome was inactive.

Regarding `Cn1c(=O)c2c(nc(NCCc3ccccc3)n2Cc2ccccc2Br)n(C)c1=O`, the result was inactive.

Turning to `COc1ccccc1CNC(=O)CN1CCC(n2cnc3cc(F)ccc32)CC1`, the outcome was inactive.

For `Cc1ccc(NC2=C(c3ccc(C(F)(F)F)cc3)C(=O)c3ccccc32)cc1F`, the result was inactive.

As for `CCOC(=O)c1cnc2c(C)cc(C)cc2c1Nc1ccc(N2CCOCC2)cc1`, the result was inactive.

Regarding `CC(=O)Nc1ccc(Nc2c([N+](=O)[O-])cc(S(C)(=O)=O)cc2[N+](=O)[O-])cc1`, the outcome was inactive.

Take `COc1cccc(NC(=O)C(Sc2nc3ccccc3c(=O)n2CC(C)C)c2ccccc2)c1` (centres undefined): the result was inactive.

For `CC(C)c1ccc(S(=O)(=O)Nc2ccc(O)c(Sc3nc4ccccc4s3)c2)cc1`, the result was inactive.

For the compound `COc1ccc(CCNC(=O)CSc2nc(-c3ccc(OC)c(OC)c3)ccc2C#N)cc1`, the outcome was inactive.

On to `COc1ccc(C(=O)COC(=O)CCCC(=O)Nc2cc(C(F)(F)F)ccc2Cl)cc1`, for which the result was inactive.

As to `COc1cc(C(=O)N(Cc2ccc(C(C)C)cc2)C2CCS(=O)(=O)C2)cc(OC)c1OC` (centres undefined), the result was inactive.

For `CCCC(=O)Nc1cc2nn(-c3ccccc3)nc2cc1C`, the result was inactive.

Regarding `Cc1ccc2oc3c(c(=O)c2c1)C(c1ccc(O)cc1)N(Cc1ccc2c(c1)OCO2)C3=O` (centres undefined), the result was inactive.

Turning to `Cc1[nH]c2ccccc2c1/C=N/NC(=O)CNC(=O)c1ccc2c(c1)OCO2`, the outcome was inactive.

As to `Cc1ccccc1NC(=O)CSC1=NCCN1`, the outcome was inactive.

On to `COc1ccccc1OCCCn1c(-c2ccc(Cl)cc2)nc2ccccc2c1=O`, for which the outcome was inactive.

Consider `Cc1cc(C)c[n+](-c2nc3ccccc3nc2[N-]S(=O)(=O)c2cccs2)c1`, for which the result was inactive.

As for `CC1CCCN(Cc2c(O)ccc3c(=O)c(Oc4ccc(C(C)(C)C)cc4)c(C(F)(F)F)oc23)C1` (centres undefined), the outcome was inactive.

Take `CCn1c(=O)c(=O)n(CC)c2cc(N3CCCCC3)c(NC(=O)c3cccc(F)c3)cc21`: the outcome was inactive.

Regarding `COc1cccc(CNC(=O)CCc2nc(-c3ccc(C)cc3)no2)c1`, the outcome was inactive.

In the case of `COc1cc(OC)c(C2C=C(C(=O)O)Nc3ncnn32)cc1OC` (centres undefined), the outcome was inactive.

As to `CCCn1c(N)c(C(=O)CSc2nnc(-c3cccnc3)n2-c2ccc(C)cc2C)c(=O)[nH]c1=O`, the result was inactive.

`CCCCCC(=O)NC(=S)NNC(=O)c1ccc([N+](=O)[O-])cc1`: the outcome was inactive.

Take `CCOC(=O)c1c(-c2ccc(OC)cc2)oc2ccc(OCc3ccc(C(=O)OC)cc3)cc12`: the outcome was inactive.

In the case of `CC(C)c1ccc(OCC(=O)N(Cc2ccc(N(C)C)cc2)C2CCS(=O)(=O)C2)cc1` (centres undefined), the outcome was inactive.

For the compound `CCN(C(=O)Cn1cc(S(=O)(=O)N2CCN(c3ccccc3F)CC2)c2ccccc2c1=O)c1ccc(C)c(C)c1`, the result was inactive.

Regarding `Cc1nn(Cc2ccc(Cl)cc2)c(Cl)c1/C=N/NC(=O)CNc1ccccc1F`, the outcome was inactive.

As to `CC(C)(C)c1ccc(C(=O)NCc2nnc(SCC(=O)N3CCCc4ccccc43)n2-c2ccccc2)cc1`, the result was inactive.

Consider `COc1ccccc1N1CCN(CC(=O)NC(=O)NCc2ccco2)CC1`, for which the result was inactive.

`CC(=O)N1CCN(CC(=O)Nc2ccc(SC(F)F)cc2)CC1`: the result was inactive.

`Cc1ccc(Cl)cc1NC(=O)/C(C#N)=C\c1cn(Cc2ccc(F)cc2)c2ccccc12`: the result was inactive.

For `COc1ccc(NS(=O)(=O)c2ccc(NC(=S)NC(=O)/C=C/c3ccc(C)cc3)cc2)nn1`, the result was inactive.

Take `N#CCOc1ccc(C2=NO[C@@H]3[C@@H]4C[C@@H]([C@H]5C(=O)N(c6ccc7c(c6)OCO7)C(=O)[C@@H]45)[C@H]23)cc1`: the outcome was inactive.

With `Cc1ccc(S(=O)(=O)c2nc(-c3cccs3)oc2N2CCCCC2)cc1`, the result was inactive.

In the case of `CCCCn1c(=O)c(CCC(=O)OCC(=O)Nc2ccc(C)c(Cl)c2)nc2ccccc21`, the result was inactive.

With `Cc1c(Cl)cccc1NC(=O)Cn1cc(C(=O)c2cccs2)c2ccccc21`, the outcome was inactive.

On to `O=C(CCc1ccc(S(=O)(=O)N2CCOCC2)cc1)NN=C1CCCCCCC1`, for which the outcome was inactive.

For the compound `Cc1ccc(CN2C(=O)SC(Nc3ccccc3)C2=O)cc1` (centres undefined), the outcome was inactive.

Regarding `COc1ccc(CCNC(=O)/C(C#N)=C2\N=C(NC(=O)c3cccs3)c3ccccc32)cc1`, the outcome was inactive.

Turning to `CCc1c(C)sc(NC(=O)C2c3ccccc3Oc3ccccc32)c1C(=O)OC(C)C`, the result was inactive.

On to `COc1ccc(/C(C)=N/Nc2cc(C(F)(F)F)ccc2Cl)c(OC)c1`, for which the outcome was inactive.

Turning to `Cc1ccccc1-c1nc2cc(NC(=O)c3cccc(OCCC(C)C)c3)ccc2o1`, the outcome was inactive.

For `CCCc1c(C)nc2c(Br)cccc2c1Cl`, the result was inactive.

Take `CCCCCNC(=O)c1cccnc1SCC(=O)Nc1ccccc1OC`: the outcome was inactive.
